{"source": "PubChem BioAssay (EPA / NIEHS)", "key": {"[1]": {"biological_target": "Nuclear respiratory factor 1 (Homo sapiens) (UniProt Q16656)", "sequence (Q16656 whole entry, looked up)": "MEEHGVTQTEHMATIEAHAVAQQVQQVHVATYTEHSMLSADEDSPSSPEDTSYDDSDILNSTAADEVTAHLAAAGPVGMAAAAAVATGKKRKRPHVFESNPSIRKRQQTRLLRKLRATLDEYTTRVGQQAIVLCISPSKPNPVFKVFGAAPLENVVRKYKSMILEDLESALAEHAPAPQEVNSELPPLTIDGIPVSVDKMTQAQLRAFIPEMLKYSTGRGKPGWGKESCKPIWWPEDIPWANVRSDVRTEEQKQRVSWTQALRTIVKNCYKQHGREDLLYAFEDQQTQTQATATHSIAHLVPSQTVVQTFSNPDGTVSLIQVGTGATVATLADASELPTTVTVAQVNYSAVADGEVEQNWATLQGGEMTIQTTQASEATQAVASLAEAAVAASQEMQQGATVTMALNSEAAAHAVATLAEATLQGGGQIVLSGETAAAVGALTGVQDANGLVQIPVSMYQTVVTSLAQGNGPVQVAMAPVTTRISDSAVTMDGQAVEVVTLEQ", "assay": "ATG_NRF1_CIS: Attagene CIS-FACTORIAL HepG2 Assay for human Nuclear Respiratory Factor 1 (NRF1) Orphan Gene (AID 2282987)", "conditions": "HepG2 NRF1 cis-element reporter, Attagene multiplex; actives raise or lower the signal", "summary_of_the_method": "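Endogenous factor activity was captured via cis-element-driven reporter transcripts in HepG2 cells. Following 24 h chemical treatment, transcripts were quantified by RT-PCR and capillary electrophoresis.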"}, "[2]": {"assay": "ATG_NFI_CIS: Attagene CIS-FACTORIAL HepG2 Assay for human Nuclear Factor I (NFI) (AID 2282989)", "conditions": "HepG2 cis-regulatory reporter, NFI response element transcription; actives raise or lower the signal", "summary_of_the_method": "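HepG2 cells transiently transfected with cis-element-driven multiplexed reporter transcription units, dosed for 24 h. Reporter mRNA quantified by RT-PCR, fluorescent labelling, HpaI digestion and capillary electrophoresis; bidirectional fit versus DMSO baseline.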"}, "[3]": {"biological_target": "Myc proto-oncogene protein (Homo sapiens) (UniProt P01106)", "sequence (P01106 whole entry, looked up)": "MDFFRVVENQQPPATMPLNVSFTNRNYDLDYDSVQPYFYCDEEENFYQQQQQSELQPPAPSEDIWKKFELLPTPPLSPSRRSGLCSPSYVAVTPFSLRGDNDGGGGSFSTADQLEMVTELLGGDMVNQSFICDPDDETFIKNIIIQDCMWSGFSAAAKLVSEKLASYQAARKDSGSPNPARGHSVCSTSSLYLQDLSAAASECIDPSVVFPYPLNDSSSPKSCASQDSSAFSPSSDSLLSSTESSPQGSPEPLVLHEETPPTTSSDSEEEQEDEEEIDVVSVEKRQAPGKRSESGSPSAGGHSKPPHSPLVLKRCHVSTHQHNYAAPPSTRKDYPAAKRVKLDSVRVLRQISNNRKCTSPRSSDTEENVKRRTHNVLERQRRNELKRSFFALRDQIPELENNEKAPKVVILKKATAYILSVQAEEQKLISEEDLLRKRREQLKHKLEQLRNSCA", "assay": "ATG_Myc_CIS: Attagene CIS-FACTORIAL HepG2 Assay for human Myelocytomatosis (Myc) Proto-Oncogene Transcription Factor (AID 2282990)", "conditions": "HepG2, Attagene cis-reporter transcription factor activity; actives raise or lower the signal", "summary_of_the_method": "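Multiplexed cis-reporter transcription in HepG2 cells after 24 h chemical treatment. Reporter mRNA measured by RT-PCR and capillary electrophoresis fluorescence; activity fitted bidirectionally against DMSO control.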"}, "[4]": {"assay": "ATG_NF_kB_CIS: Attagene CIS-FACTORIAL HepG2 Assay for human Nuclear Factor Kappa B (NF-kB) (AID 2282991)", "conditions": "HepG2 Attagene cis-factorial NF-kB reporter mRNA; actives raise or lower the signal", "summary_of_the_method": "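After 24 h compound incubation, transfected HepG2 cells yield total RNA; reporter cDNA is PCR-amplified, end-labelled with 6-FAM, HpaI-digested and analysed on a genetic analyser. Endogenous factor activity, DMSO-referenced bidirectional fit.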"}, "[5]": {"assay": "ATG_NRF2_ARE_CIS: Attagene CIS-FACTORIAL HepG2 Assay for human Nuclear Factor Erythroid 2 Related Factor 2 (NFR2) response to Antioxidant Response Elements (ARE) (AID 2282992)", "conditions": "HepG2 Attagene ARE/NRF2 reporter, transcription factor activity; actives raise or lower the signal", "summary_of_the_method": "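Readout: reporter mRNA quantified by RT-PCR plus FAM-labelled primer extension, HpaI digestion and capillary electrophoresis, 24 h after dosing transfected HepG2 cells. Gain or loss of signal is fitted bidirectionally against DMSO baseline.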"}, "[6]": {"assay": "ATG_Oct_MLP_CIS: Attagene CIS-FACTORIAL HepG2 Assay for human Octamer-Binding Transcription Factor (Oct) (AID 2282993)", "conditions": "HepG2 Attagene cis-factorial Oct reporter, mRNA; actives raise or lower the signal", "summary_of_the_method": "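HepG2 cells transiently transfected with cis-promoter-driven multiplexed reporter transcription units, dosed for 24 h. Reporter mRNA quantified by RT-PCR, fluorescent labelling, HpaI digestion and capillary electrophoresis; bidirectional fits versus DMSO baseline.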"}, "[7]": {"biological_target": "Cellular tumor antigen p53 (Homo sapiens) (UniProt P04637)", "sequence (P04637 whole entry, looked up)": "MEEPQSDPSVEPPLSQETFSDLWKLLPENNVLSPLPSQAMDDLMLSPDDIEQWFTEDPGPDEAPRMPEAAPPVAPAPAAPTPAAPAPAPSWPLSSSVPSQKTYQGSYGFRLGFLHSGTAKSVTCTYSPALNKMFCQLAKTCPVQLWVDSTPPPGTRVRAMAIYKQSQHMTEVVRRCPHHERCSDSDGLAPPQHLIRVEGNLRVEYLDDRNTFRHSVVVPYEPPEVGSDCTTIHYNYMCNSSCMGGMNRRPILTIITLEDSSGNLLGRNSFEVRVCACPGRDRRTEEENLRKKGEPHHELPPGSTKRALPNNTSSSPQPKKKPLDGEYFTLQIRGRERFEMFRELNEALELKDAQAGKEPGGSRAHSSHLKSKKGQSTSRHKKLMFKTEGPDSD", "assay": "ATG_p53_CIS: Attagene CIS-FACTORIAL HepG2 Assay for human p53 Transcription Factor (AID 2282994)", "conditions": "HepG2 p53 cis-element reporter, Attagene mRNA; actives raise or lower the signal", "summary_of_the_method": "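Read-out: reporter mRNA by RT-PCR plus capillary electrophoresis with fluorescence detection. Human HepG2 liver cells carried transfected multi-reporter cis-element constructs, dosed 24 h. Gain or loss of signal fitted bidirectionally against DMSO control.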"}, "[8]": {"assay": "BSK_3C_TissueFactor: BioMAP Diversity Plus: 3C Assay for Tissue Factor Biomarker Activity (AID 2282997)", "conditions": "BioMAP 3C HUVEC, tissue factor biomarker readout; actives raise or lower the signal", "summary_of_the_method": "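HUVEC, 3C system, 24 h post-dose; Tissue Factor by ELISA; bidirectional fit vs DMSO baseline.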"}, "[9]": {"assay": "BSK_3C_uPAR: BioMAP Diversity Plus: 3C Assay for Urokinase-type plasminogen activator receptor (uPAR) Biomarker Activity (AID 2282998)", "conditions": "BioMAP 3C HUVEC, uPAR biomarker ELISA; actives raise or lower the signal", "summary_of_the_method": "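Human umbilical vein endothelial primary cells were exposed to test chemical for 24 h. Cell-surface uPAR was then quantified by ELISA, and responses were fitted bidirectionally against DMSO as negative control and baseline.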"}, "[10]": {"assay": "BSK_3C_VCAM1: BioMAP Diversity Plus: 3C Assay for Vascular cell adhesion molecule 1 (VCAM1) Biomarker Activity (AID 2282999)", "conditions": "BioMAP 3C HUVEC, VCAM1 ELISA, cytokine-stimulated; actives raise or lower the signal", "summary_of_the_method": "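Vascular primary endothelium (human umbilical vein) was exposed to chemicals and assayed 24 h later. VCAM-1 levels came from ELISA, with DMSO serving as baseline for bidirectional fitting.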"}}, "note": "Where “and” joins values, the source holds several entries; their conditions need not be identical. Identical values can stand only once. Some compounds were tested as several samples or in several runs, with calls that do not always agree. Calls of active or inactive are those of the source. The calls were made as follows: active = hit-call score of the fitted dose curve at least 0.9, where 1 is the maximum; inactive = score below 0.9."}
{"smiles": "COC(=O)c1ccc(C=O)cc1", "values": [{"measurement": "outcome", "setting": "[1]", "value": "inactive"}, {"measurement": "outcome", "setting": "[2]", "value": "inactive"}, {"measurement": "outcome", "setting": "[3]", "value": "inactive"}, {"measurement": "outcome", "setting": "[4]", "value": "inactive"}, {"measurement": "outcome", "setting": "[5]", "value": "inactive"}, {"measurement": "outcome", "setting": "[6]", "value": "inactive"}, {"measurement": "outcome", "setting": "[7]", "value": "inactive"}]}
{"smiles": "NC(O)(C(F)(F)F)C(F)(F)F", "values": [{"measurement": "outcome", "setting": "[1]", "value": "inactive"}, {"measurement": "outcome", "setting": "[2]", "value": "inactive"}, {"measurement": "outcome", "setting": "[3]", "value": "inactive"}, {"measurement": "outcome", "setting": "[4]", "value": "inactive"}, {"measurement": "outcome", "setting": "[5]", "value": "inactive"}, {"measurement": "outcome", "setting": "[6]", "value": "inactive"}, {"measurement": "outcome", "setting": "[7]", "value": "inactive"}, {"measurement": "outcome", "setting": "[8]", "value": "inactive"}, {"measurement": "outcome", "setting": "[9]", "value": "inactive"}, {"measurement": "outcome", "setting": "[10]", "value": "inactive"}]}
{"smiles": "F[Si-2](F)(F)(F)(F)F", "values": [{"measurement": "outcome", "setting": "[1]", "value": "inactive"}, {"measurement": "outcome", "setting": "[2]", "value": "inactive"}, {"measurement": "outcome", "setting": "[3]", "value": "inactive"}, {"measurement": "outcome", "setting": "[4]", "value": "inactive"}, {"measurement": "outcome", "setting": "[5]", "value": "inactive"}, {"measurement": "outcome", "setting": "[6]", "value": "inactive"}, {"measurement": "outcome", "setting": "[7]", "value": "inactive"}]}
{"smiles": "C=C(C)C(=O)OCC(F)(F)C(F)(F)C(F)(F)C(F)F", "values": [{"measurement": "outcome", "setting": "[1]", "value": "inactive"}, {"measurement": "outcome", "setting": "[2]", "value": "inactive"}, {"measurement": "outcome", "setting": "[3]", "value": "inactive"}, {"measurement": "outcome", "setting": "[4]", "value": "inactive"}, {"measurement": "outcome", "setting": "[5]", "value": "inactive"}, {"measurement": "outcome", "setting": "[6]", "value": "inactive"}, {"measurement": "outcome", "setting": "[7]", "value": "inactive"}, {"measurement": "outcome", "setting": "[8]", "value": "inactive"}, {"measurement": "outcome", "setting": "[9]", "value": "inactive"}, {"measurement": "outcome", "setting": "[10]", "value": "inactive"}]}
{"smiles": "CCN(CCO)S(=O)(=O)C(F)(F)C(F)(F)C(F)(F)C(F)(F)C(F)(F)C(F)(F)C(F)(F)C(F)(F)F", "values": [{"measurement": "outcome", "setting": "[1]", "value": "inactive"}, {"measurement": "outcome", "setting": "[2]", "value": "inactive"}, {"measurement": "outcome", "setting": "[3]", "value": "inactive"}, {"measurement": "outcome", "setting": "[4]", "value": "inactive"}, {"measurement": "AC50", "setting": "[5]", "value": "110 µM (active)"}, {"measurement": "AC50", "setting": "[6]", "value": "15.4 µM (active)"}, {"measurement": "AC50", "setting": "[8]", "value": "55.1 µM (active) and 9.9 µM (active)"}, {"measurement": "AC50", "setting": "[9]", "value": "8.1 µM (active)"}, {"measurement": "outcome", "setting": "[9]", "value": "inactive"}, {"measurement": "outcome", "setting": "[10]", "value": "inactive"}]}
{"smiles": "Cc1ccc(S(=O)(=O)C(I)I)cc1", "values": [{"measurement": "AC50", "setting": "[1]", "value": "7.84 µM (active)"}, {"measurement": "AC50", "setting": "[2]", "value": "8.6 µM (active)"}, {"measurement": "AC50", "setting": "[3]", "value": "8.6 µM (active)"}, {"measurement": "AC50", "setting": "[4]", "value": "19.5 µM (active)"}, {"measurement": "AC50", "setting": "[5]", "value": "15.9 µM (active)"}, {"measurement": "AC50", "setting": "[6]", "value": "8.98 µM (active)"}, {"measurement": "AC50", "setting": "[8]", "value": "1.85 µM (active)"}, {"measurement": "AC50", "setting": "[9]", "value": "1.45 µM (active)"}, {"measurement": "AC50", "setting": "[10]", "value": "3.06 µM (active)"}]}
